INS promoter inh: TRM-6 insulin promoter activity inhibition | TRM-6 cells (human fetal islet line), insulin promoter-eGFP reporter, imaging; reporter expression induced with tamoxifen | actives 0.9% (n = 130,000) | inhibition, % at 2 µM;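 active = inhibition above the mean plus 3 SD, with well images judged a real hit on visual review, cut at about 60% in these data, passing the limit was not always enough; inconclusive = inhibition over the cutoff but images rejected on review; inactive = inhibition not above the cutoff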
L major viab: Leishmania major promastigote growth inhibition | Leishmania major promastigotes, resazurin fluorescence viability | inhibition, % at 10 µM | actives 9% (n = 200,000) | AID 1063; in the data active = inhibition above about 50%;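 also: promastigotes grown with compound for 44 hours at 28 °C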
WT yeast gro inh: growth inhibition of WT yeast, mitochondrial fusion screen | mitochondrial fusion phenotypic screen, WT strain | inhibition, % at 10 µM | actives 2.1% (n = 190,000); in the data active = inhibition above about 58%; tested in S. cerevisiae
Autophagy HCS: modulators of autophagy; actives 0.98% (n = 190,000); calls only at 10 µM (by protocol); MEF GFP-LC3 puncta imaging; test concentration mostly 10 µM;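 active = percentage of spot-positive cells more than 3 SD above its plate mean, without a fluorescence outlier flag or 80% toxicity; inconclusive = no clear call, values can overlap the other calls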;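 also: spot-positive cell cutoff set from DMSO-treated cells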
Insulin prom up: MIN6 insulin promoter up-regulation; MIN6 insulin promoter-GFP reporter, high-content imaging; stronger effect = higher value; actives 0.3% (n = 190,000); z-score at 5 µM; AID 1625;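 active = z-score above 3 at 5 µM with at least 500 cells counted in the well; inconclusive = wells under 500 cells, flagged as cytotoxic or low count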
The depositor's hits bear a star; i = inactive; ? = inconclusive; · = not tested or not shown; + = active, no number; ! = a repeat was not active. Compounds with a hit are over-represented: about 11% of the library has one in this group of screens.

SMILES | INS promoter inh | L major viab | WT yeast gro inh | Autophagy HCS | Insulin prom up
CCn1c(NN=O)nc2ccccc21 | 17.6 | 53.2* | 2.8 | i | ·
O=C(CCN1CCOCC1)NCC(=O)Nc1ccc(Br)cc1C(=O)c1ccccc1 | -3.0 | -3.3 | -2.3 | i | ·
C=Cn1ccnc1P(O)(=S)c1nc(C)c(CCOC(C)=O)s1 (stereo not given) | -2.9 | -7.9 | -5.7 | i | -0.12
c1ccc2c(CN3CCN(C4CCCCC4)CC3)c[nH]c2c1 | · | 75.4* | 6.2 | i | -1.57
OC(COCc1ccc(Cl)cc1)CN1CC=C(c2ccccc2)CC1 (stereo not given) | -9.4 | 88.0* | 50.6 | i | -0.58
CSc1ccccc1C(=O)C1CCCN(Cc2ccn[nH]2)C1 (stereo not given) | -39.1 | -3.2 | 12.7 | i | ·
O[C@@H]1CCCC[C@H]1N1CCC(c2ccccc2)CC1 | · | 64.7* | -16.4 | i | 0.05
CC12CCC3C(CC=C4CC(O)CCC43C)C1C/C(=C\c1ccccc1F)C2=O (stereo not given) | · | 0.5 | 65.0* | i | -0.23
Cc1ccccc1C1=NCC(=O)N(CC(=O)NCc2ccco2)c2sc3c(c21)CCCC3 | 16.1 | 92.8* | 7.9 | i | 0.7
NC1=NC(c2cccnc2)n2c(nc3ccccc32)N1 (stereo not given) | · | · | · | · | 0.44
N/C(=N\[N+](=O)[O-])N/N=C/c1ccc(O)cc1 | 35.7 | -0.5 | -7.4 | i | ·
CC(C)Sc1nnc(OC(=O)N(C)C)n1-c1ccccc1 | · | · | · | · | -0.12
O=C(c1cccc(C(F)(F)F)c1)C1CCCN(Cc2ccccc2O)C1 (stereo not given) | · | 83.5* | 27.7 | i | -0.96
CN1CCN(c2ccc([N+](=O)[O-])c(N3CCCCC3)c2)CC1 | · | 93.7* | -9.9 | i | -0.05
O=C(c1csc2c1CCCCC2)N1CCC2(CC1)OCCO2 | 0.0 | -1.6 | 13.7 | i | -0.04
c1ccc(CCNCc2ccccc2)cc1 | -18.8 | 12.3 | 22.9 | i | 0.31
CCN1C(=O)/C(=C/c2ccc(N(CC)CC)cc2OC)C(=O)NC1=S | · | 99.5* | 14.7 | i | 1.82
CCN1/C(=C\C=C\C2=[N+](CC)c3ccccc3C2(C)C)C(C)(C)c2ccccc21 | -257.1 | 99.0* | 89.2 | ? | ?
Clc1ccc(COC(Cn2ccnc2)c2ccc(Cl)cc2Cl)c(Cl)c1 (stereo not given) | -45.5 | 98.9* | 94.2 | i | ·
CC(=O)OC1(Cc2ccccc2)CN2CCC1c1ccccc12 (stereo not given) | 16.7 | 62.7* | 3.7 | i | 0.75
O=C(c1cc(F)ccc1F)C1CCCN(CCCc2ccccc2)C1 (stereo not given) | · | 82.2* | 12.5 | i | -0.54
c1ccc2c(CN3CCCCCCC3)c[nH]c2c1 | · | 98.2* | 2.7 | i | -2.24
N=c1c[n+](C2CCCCC2)[n-]o1 | 14.3 | -4.1 | -0.9 | i | ·
CCOC(=O)C(O)(c1ccc(NC(=S)NC(=O)c2ccc(Cl)cc2Cl)c(C)c1)C(F)(F)F (stereo not given) | 0.0 | 23.1 | 76.8* | i | -0.33
COc1cc(/C=C(/C)[N+](=O)[O-])ccc1OCc1ccccc1Cl | -41.7 | 100.2* | 55.7 | i | 0.5
SMILES | INS promoter inh | L major viab | WT yeast gro inh | Autophagy HCS | Insulin prom up
N#CC1=C(N)Oc2c(c(=O)sc3ccccc23)C1c1cccnc1 (stereo not given) | 25.0 | 81.1* | 6.5 | i | 0.4
COc1ccc(-n2c(O)c(/C=C/C=Nc3ccccc3)c(=O)[nH]c2=O)cc1 | -38.9 | 48.5 | -9.9 | i | 1.65
COc1cc(/C=C2/C(=O)NC(=O)N(c3ccccc3)C2=O)ccc1O | -21.4 | -1.3 | 0.9 | i | -0.33
Cc1ccc(N=Nc2c(O)[nH]c(=O)[nH]c2=O)c([N+](=O)[O-])c1 | · | -9.3 | 7.8 | i | 0.71
CN1CCC2(CC1)C(C#N)=C(N)NC(S)=C2C#N | · | -4.3 | 11.3 | i | 0.39
COc1cccc(C(=O)C2CCCN(Cc3ccon3)C2)c1 (stereo not given) | 8.7 | -7.5 | 13.6 | i | ·
CC(C(=O)Nc1ccc(Br)cc1C(=O)c1ccccc1)N1CCOCC1 (stereo not given) | -20.0 | 98.6* | -7.6 | i | 1.21
CC(C)N1CCN(c2ccc(O)cc2)CC1 | 43.6 | 55.8* | -7.0 | i | -0.13
C=CCN1C(=O)NC(=O)/C(=C/c2cc3c4c(c2)CCCN4CCC3)C1=O | -13.9 | 93.1* | 21.2 | i | -0.07
O=C1CN=C(c2ccccc2)c2oc3ccc(Br)cc3c2N1 | -92.9 | 14.5 | 4.1 | i | 0.97
ON1C2CCCCC2N(O)C1c1ccccc1 (stereo not given) | · | 12.5 | -0.7 | i | 0.92
O=C(CNC(=O)c1ccccc1Cl)Nc1ccc(Br)cc1C(=O)c1ccccc1 | -14.3 | 5.3 | 13.7 | i | 0.21
CCOC(=O)c1c(NC(=O)C(c2ccccc2)c2ccccc2)sc2c1C1CCN2CC1 | 14.3 | 100.4* | -0.2 | i | 0.74
COC(=O)C(O)(c1ccc(NC(=S)NC(=O)c2ccc(Cl)cc2Cl)c(C)c1)C(F)(F)F (stereo not given) | -31.4 | 6.1 | 75.2* | i | -0.18
c1ccc2c(N3CCNCC3)nsc2c1 | · | -4.2 | 4.0 | i | 3.06*
CCCCCn1c(=O)c(C(=O)Nc2nc3ccccc3[nH]2)c(O)c2ccccc21 | · | · | · | · | -3.26
CCN(CC)CCCC(C)N=C(c1ccccc1)c1c(O)n(C)c(=O)n(C)c1=O (stereo not given) | -127.3 | 95.0* | -8.7 | i | -0.61
CC1CN(CCc2ccccc2)CC(C)O1 (stereo not given) | 70.3* | 7.3 | 0.0 | i | 1.52
c1ccc(C(OCCN2CCNCC2)c2ccccc2)cc1 | · | 100.2* | · | i | -0.14
CCN(CC)c1ccc(/C=C/[N+](=O)[O-])cc1 | 0.0 | 68.8* | 38.3 | i | 0.4
CCC(=NCCCN(C)C)c1c(O)n(-c2ccc(OC)cc2)c(=O)[nH]c1=O | 0.0 | 0.9 | 5.0 | i | -0.29
COc1ccc(CCNCc2ccc(F)cc2)cc1OC | -11.4 | 50.2* | 13.4 | i | -0.41
CN1CCC(OC(=O)C2c3ccccc3Oc3ccccc32)CC1 | -87.0 | 85.7* | 2.6 | i | 0.1
O=C(CN1CC=C(c2ccccc2)CC1)Nc1c(Cl)cccc1Cl | -37.5 | 5.1 | -30.8 | i | -0.73
Nc1nonc1C(=O)N/N=C/c1ccc([N+](=O)[O-])o1 | -63.6 | 83.5* | -2.1 | i | ·
Nc1cc(N2CCNCC2)ccc1[N+](=O)[O-] | -10.0 | 1.1 | 2.0 | i | -0.28
